# Values joined by “and” are separate entries in the source; they are usually repeats but may differ in a detail not shown here. Equal entries are not always repeated. Compounds without any hit were thinned out: in the full panel of roughly 83,000, 20% have a hit.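 Single-concentration screen, 48 h exposure, 96-well plates. Endpoint: percent growth. Below 10 = active.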 Unmarked numbers belong to inactive results. Active and inactive are the calls of the source.
# Test system: MDA-MB-468 breast
# Assay: NCI-60 one-dose screen, 48 h (100 = growth as untreated, 0 = no growth, -100 = all killed)
# Details: 10 µM unless noted
row,Structure (SMILES),growth
1,COc1ccc(-c2nnc(N3CCN(C(=O)CN4CCN(c5ccc(OC)cc5)CC4)CC3)nc2-c2ccc(OC)cc2)cc1,-54.8% (active)
2,O=C(NNC(=O)c1nc2cc(F)ccc2n2cccc12)c1cnccn1,22.2%
3,COc1cc(/C(C)=C(\c2ccc(Cl)cc2)c2ccc(OCCN(C)C)cc2)ccc1F,45.6%
4,CCN1CCN(c2nc3ccccc3c3c(=O)c4ccccc4sc23)CC1,35.5%
5,N#CC1=C(N)Oc2c(sc3c(Br)cccc23)C1c1ccc([N+](=O)[O-])cc1 (centres undefined),42.2%
6,COc1cc2c(Nc3ccc(Cl)c(Cl)c3F)ncnc2cc1OCC1C[C@@H]2CN(C)C[C@@H]2C1 (some centres undefined),-86.1% (active) and -71.9% (active)
7,Cn1cc(-c2csc(-c3c[nH]c4ccccc34)n2)c2cnccc21,-20.8% (active)
8,Cc1cc(-c2cc(O)ccc2Cl)cc2nnc(Nc3ccc(OCCN4CCCC4)cc3)nc12,-69.4% (active)
9,CCn1c2ccc(O)cc2c2c(C)c3c[n+](C)ccc3c(C)c21,-31.2% (active)
10,Cc1sc2ncn(CC(=O)Nc3ccc(S(N)(=O)=O)cc3)c(=O)c2c1C,104%
11,O=[N+]([O-])c1cccc(C2c3ccccc3Oc3ccccc32)c1,95.4%
12,CNC(=O)CCN1CCN(CC/C=C2\c3ccccc3Sc3ccc(Cl)cc32)CC1,72.5%
13,CC(C)(C)Nc1nc2c(OCCc3ccccc3)cccn2c1-c1cccc(Oc2ccccc2)c1,-12.7% (active)
14,COc1cc2nc3cc([N+](=O)[O-])ccc3c(Cl)c2cc1OC,10.7%

# Source: PubChem BioAssay (NCI)
